Data on 53 compounds can be found in paper PMC4336329 (PLoS ONE, 2015).

Among all 310,000 compounds or so, about 14,000 (4.5%) showed an effect of 50% or more. The effect is printed as a negative number. The full list was thinned out, with strong results kept by preference.
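Further: peak tail current of the secondary pulse compared with the same well before compound.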

human ether-à-go-go-related gene (hERG) potassium channel, sequence (Q12809 whole entry, looked up): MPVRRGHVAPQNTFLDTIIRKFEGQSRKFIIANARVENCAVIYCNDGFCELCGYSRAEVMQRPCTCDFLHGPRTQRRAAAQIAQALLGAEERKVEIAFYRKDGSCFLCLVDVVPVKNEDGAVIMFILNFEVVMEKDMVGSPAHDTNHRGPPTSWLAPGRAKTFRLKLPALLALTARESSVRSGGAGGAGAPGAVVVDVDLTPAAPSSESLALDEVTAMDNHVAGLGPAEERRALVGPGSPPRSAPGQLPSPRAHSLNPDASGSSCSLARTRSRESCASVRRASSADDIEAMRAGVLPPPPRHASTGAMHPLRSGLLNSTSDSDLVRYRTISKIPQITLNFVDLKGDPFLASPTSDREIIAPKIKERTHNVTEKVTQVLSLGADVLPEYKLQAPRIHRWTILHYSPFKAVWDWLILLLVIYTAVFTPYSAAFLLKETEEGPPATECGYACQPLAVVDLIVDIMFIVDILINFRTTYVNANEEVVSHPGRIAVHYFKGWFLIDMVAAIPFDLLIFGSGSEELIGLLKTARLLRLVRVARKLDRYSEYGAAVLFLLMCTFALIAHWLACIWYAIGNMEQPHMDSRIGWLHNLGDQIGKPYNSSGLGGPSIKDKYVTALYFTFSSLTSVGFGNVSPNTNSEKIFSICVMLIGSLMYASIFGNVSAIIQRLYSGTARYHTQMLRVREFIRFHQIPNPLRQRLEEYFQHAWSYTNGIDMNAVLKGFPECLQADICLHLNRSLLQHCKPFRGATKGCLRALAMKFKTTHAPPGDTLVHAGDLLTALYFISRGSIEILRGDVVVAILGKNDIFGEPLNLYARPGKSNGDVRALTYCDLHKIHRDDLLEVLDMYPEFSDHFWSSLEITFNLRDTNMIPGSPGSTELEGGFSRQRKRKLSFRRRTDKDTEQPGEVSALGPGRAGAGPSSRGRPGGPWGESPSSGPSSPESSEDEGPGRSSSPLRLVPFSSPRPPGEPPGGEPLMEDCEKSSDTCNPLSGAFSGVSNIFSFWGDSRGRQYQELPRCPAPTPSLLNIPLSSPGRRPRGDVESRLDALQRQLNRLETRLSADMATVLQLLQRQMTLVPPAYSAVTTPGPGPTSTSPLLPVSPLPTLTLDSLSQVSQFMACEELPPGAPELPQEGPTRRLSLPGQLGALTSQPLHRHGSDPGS

The test addresses human ether-à-go-go-related gene (hERG) potassium channel (human, UniProt Q12809). The experiment in a line: primary screen, population patch clamp on CHO cells stably expressing hERG; higher = less effect of the substance.
With `CCn1cc(CNCc2cn[nH]c2-c2cc3ccccc3o2)cn1`, the “hERG current change (%, negative = inhibition) at 10uM” value is -14.1%.
On to `Nc1ccc2c(c1)C(=O)Cc1ccccc1S2`, for which the “hERG current change (%, negative = inhibition) at 10uM” value was determined as 9.05%.
For `CCCC1(CCC)C(=O)NC(=NCc2ccccc2)NC1=O`, the “hERG current change (%, negative = inhibition) at 10uM” value is given as 12.7%.
`CC1(C)CC2CC(C)(CN2S(=O)(=O)c2cccc(C(=O)OCC(=O)NC(N)=O)c2)C1` (centres unmarked): the “hERG current change (%, negative = inhibition) at 10uM” value is -57.1%.
Regarding `N#Cc1ccccc1NCC(=O)N1CCN(S(=O)(=O)c2ccccc2)CC1`, the “hERG current change (%, negative = inhibition) at 10uM” value is -1.49%.
For the compound `COc1ccc(C(=O)NCC(C)(C)N2CCOCC2)cc1S(=O)(=O)N1CCCC1`, the “hERG current change (%, negative = inhibition) at 10uM” value is -8.82%.
Regarding `OCC1CCCN(C2CCN(Cc3nc(Cc4cccc(C(F)(F)F)c4)no3)CC2)C1` (centres unmarked), the “hERG current change (%, negative = inhibition) at 10uM” value was -74.1%.
With `CCc1ccc(-c2cc3c(=O)n(CC(=O)NCCCN4CCN(C)CC4)ncn3n2)cc1`, the “hERG current change (%, negative = inhibition) at 10uM” value worked out at -4.24%.
Turning to `COC(=O)c1cn(CC(=O)Nc2ccc(OC)cc2)c2ccccc12`, the “hERG current change (%, negative = inhibition) at 10uM” value is given as 8.2%.
Take `CN1CCN(S(=O)(=O)c2ccc3c(c2)NC(=O)CS3)CC1`: the “hERG current change (%, negative = inhibition) at 10uM” value is listed as 13.3%.
With `CC(C)C(NC(=O)c1c(F)cccc1F)C(=O)N1CCN(c2ccccc2F)CC1` (centres unmarked), the “hERG current change (%, negative = inhibition) at 10uM” value stood at -1.76%.
Turning to `Cc1ccc(C(=O)N/C(=C\c2ccc(-c3ccc(Cl)cc3)o2)C(=O)NCCCN(C)C)cc1`, the “hERG current change (%, negative = inhibition) at 10uM” value is reported as -85%.
`Cc1cc(-c2ccc(C)c(S(=O)(=O)N3CCN(c4ccccn4)CC3)c2)on1`: the “hERG current change (%, negative = inhibition) at 10uM” value was -21.2%.
For the compound `O=C(Nc1ccnn1C1CCN(CC(O)CO)CC1)C1CCCC1` (centres unmarked), the “hERG current change (%, negative = inhibition) at 10uM” value was 11.4%.
Regarding `COc1ccc(OC)c(NC(=O)COC(=O)c2ccc(S(=O)(=O)N3CCOCC3)cc2)c1`, the “hERG current change (%, negative = inhibition) at 10uM” value is listed as -15.3%.
For `CC(Nc1nc(N2CCN(S(C)(=O)=O)CC2)nc2ccccc12)c1ccccc1` (centres unmarked), the “hERG current change (%, negative = inhibition) at 10uM” value was -60.9%.
As for `NC(=O)C1CCN(C(=O)Cc2ccc(-c3ccccc3)cc2)CC1`, the “hERG current change (%, negative = inhibition) at 10uM” value is on record as 1.65%.
In the case of `c1ccc2c(c1)[nH]c1c(N3CCCC3)ncnc12`, the “hERG current change (%, negative = inhibition) at 10uM” value is reported as -15.2%.
In the case of `Cc1cccc(Oc2ccc(N)cc2)c1`, the “hERG current change (%, negative = inhibition) at 10uM” value is -12%.
For `CCOC(=O)C1CCCN(C(c2ccccn2)c2c(C)[nH]c3ccccc23)C1` (centres unmarked), the “hERG current change (%, negative = inhibition) at 10uM” value is on record as -54.3%.
Consider `COc1ccccc1/C=C/CN1CCN(c2ccccc2)CC1`, for which the “hERG current change (%, negative = inhibition) at 10uM” value is on record as -15.6%.
`COc1ccccc1/C=N/NC(=O)C1=NNC(c2ccccc2)(c2ccccc2)C1`: the “hERG current change (%, negative = inhibition) at 10uM” value is 2.43%.
To `CCOC(=O)CN1C(=O)Nc2ccc(Br)cc2C1c1ccccc1` (centres unmarked) belongs -56.7%.
As for `Cc1c(N=Cc2cccnc2)c(=O)n(-c2ccccc2)n1C`, the “hERG current change (%, negative = inhibition) at 10uM” value is listed as 2.93%.
Take `COc1ccccc1NC(=O)c1ccc(C)c(S(=O)(=O)N2CCCCC2)c1`: the “hERG current change (%, negative = inhibition) at 10uM” value is given as -8.22%.
To `O=C(O)c1ccccc1N1C(=O)C2C3c4ccccc4C(Br)(c4ccccc43)C2C1=O` (centres unmarked) belongs 18.4%; to `Cl.O=C(NCCN1CCCC1)c1ccc(Br)cc1`, -11.9%; to `CC(C)Cc1nnc(NC(=O)CCC(=O)N2CCN(c3ccccc3)CC2)s1`, 13.2%.
In the case of `COc1ccc(C(N)=O)cc1NC(=O)c1cccc(F)c1`, the “hERG current change (%, negative = inhibition) at 10uM” value came out at 18.9%.
With `Brc1ccc2c(c1)OCCOCCOCCOCCOCCO2`, the “hERG current change (%, negative = inhibition) at 10uM” value was -76.4%.
Take `O=C(O)c1cccc(S(=O)(=O)N2CCC(n3nnc4cc(C(F)(F)F)ccc43)CC2)c1`: the “hERG current change (%, negative = inhibition) at 10uM” value is reported as 20.7%.
Turning to `Cc1ccc(S(=O)(=O)N(C)C)cc1NC(=S)NC(C)CCC(C)C` (centres unmarked), the “hERG current change (%, negative = inhibition) at 10uM” value is -14%.
For the compound `O=C(CNC(=S)N(CCCN1CCOCC1)Cc1cccs1)NCCN1CCOCC1`, the “hERG current change (%, negative = inhibition) at 10uM” value is 9.17%.
For the compound `Cc1cccc(N2CCN(C(=O)C3CCC(=O)N(C4CC4)C3)CC2)c1C` (centres unmarked), the “hERG current change (%, negative = inhibition) at 10uM” value amounted to 0.967%.
As for `CCOc1ccc(C(=O)NC2CCCCCCC2)cc1`, the “hERG current change (%, negative = inhibition) at 10uM” value worked out at 4.13%.
As for `Cc1nnc2n1-c1ccc(Br)cc1C(c1ccccc1Cl)=NC2`, the “hERG current change (%, negative = inhibition) at 10uM” value was -21.1%.
To `COc1ccc(Nc2nc(C)c3ccccc3n2)cc1` belongs -17.4%.
Consider `COc1ccc2nc(N3CCCC(C(=O)NCCCN4CCN(C)CC4)C3)sc2c1` (centres unmarked), for which the “hERG current change (%, negative = inhibition) at 10uM” value is on record as 1.67%.
To `CCC[N+]12CCC(CC1)C(=C(c1ccccc1)c1ccccc1)C2.[Br-]` belongs -70.1%; to `CC(C)C(O)(C#CCN1CCCCC1)C(C)C`, -1.16%.
For the compound `CC(/C=N/Nc1ccc2nncn2n1)=C\c1ccccc1`, the “hERG current change (%, negative = inhibition) at 10uM” value is recorded as -51.8%.
As for `CCOC(=O)N1CCN(CC(O)COc2ccc(C)c(C)c2)CC1.Cl` (centres unmarked), the “hERG current change (%, negative = inhibition) at 10uM” value was 6.64%.
Consider `COc1ccc(C)cc1NS(=O)(=O)c1ccc2c(c1)oc(=O)n2C`, for which the “hERG current change (%, negative = inhibition) at 10uM” value is listed as 16.2%.
Consider `CCC(=O)c1ccc(OCC(O)Cn2nc(C)cc2C)cc1` (centres unmarked), for which the “hERG current change (%, negative = inhibition) at 10uM” value is -7.44%.
On to `Nc1nc(Nc2ccccc2F)nc(N2CCOCC2)c1[N+](=O)[O-]`, for which the “hERG current change (%, negative = inhibition) at 10uM” value was 4.6%.
To `Cc1ccc(OCC(=O)N(C)Cc2ccccc2)c([N+](=O)[O-])n1` belongs 3.95%; to `CN(CCCNC(=O)c1cccn2c(=O)c3ccccc3nc12)Cc1ccccc1`, -74.1%.
To `CC1CCCCN1CC(=O)NC(c1ccccc1)c1ccccc1.O=C(O)C(=O)O` (centres unmarked) belongs -65.8%; to `Cc1ccc(OCc2nnc(NC(=O)c3ccco3)s2)cc1`, 6.86%.
To `CC(C)CCN1CCN(Cc2ccc3nsnc3c2)CC1CCO` (centres unmarked) belongs -42.6%; to `O=C(CCCN1C(=O)/C(=C/c2cccc(Br)c2)SC1=S)NCCCN1CCOCC1`, -18.1%.
For `COc1ccc(C(=O)N/C(=C\c2cc(OC)c(OC)cc2[N+](=O)[O-])C(=O)NCCO)cc1`, the “hERG current change (%, negative = inhibition) at 10uM” value is on record as 17.3%.
For `Nc1nc2n(n1)C(c1ccco1)CC(c1ccc(Cl)c(Cl)c1)N2` (centres unmarked), the “hERG current change (%, negative = inhibition) at 10uM” value is -31.4%.
